Screening data as filed in PubChem BioAssay.
Sampled rows, rich in hits. Any-hit rate of the full collection: about 5.2%.
Coupling enz – coupling enzyme interference in Giardia aldolase counter-screen; activity change, negative = inhibition, % at 58.2 µM, hits read low; coupling enzyme system counterscreen, AmpLite Red fluorescence; 0.67% of 290,000 active; in the data active means activity change below about -30%
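First, compound is pin-transferred into glyceraldehyde-3-phosphate coupling-enzyme reagent at 57.5 uM final and held 10 min at RT. Next, substrate, coupling system and AmpLite Red are added. After 20 min RT, fluorescence (525/598 nm) is read.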
Tau ThT inhib – tau fibrillization inhibition (ThT binding); recombinant tau K18 P301L, heparin-induced fibrillization, ThT fluorescence; P10636; Potency, µM (doses to about 57.4 µM), for inactives: at the highest dose activity, negative = inhibition, usual class: inhibitors; 2.1% of 270,000 active; further: potency means the concentration at half of the fitted maximal effect; nearly all actives have a fitted effect of over 55% in size
Target sequence (P10636 561-689 P618L limits assumed): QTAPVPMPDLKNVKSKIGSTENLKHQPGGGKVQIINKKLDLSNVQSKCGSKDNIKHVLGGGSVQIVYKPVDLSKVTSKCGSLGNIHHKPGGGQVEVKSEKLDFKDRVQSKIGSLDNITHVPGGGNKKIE
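Tau K18 P301L fragment (15 uM unlabeled plus 0.24 uM Alexa 594-labeled) in 100 mM sodium acetate pH 7 with compound, fibrillization induced by 20 uM heparin for 6 hr at 37 C. Thioflavin T (30 uM) added, fluorescence read after 1 hr (ex 450, em 510 nm).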
Sfp PPTase inh – inhibitors of Bacillus subtilis Sfp phosphopantetheinyl transferase; Q9F4F7; Biochemical Sfp PPTase activity, qHTS; Potency, µM, for inactives: largest response in the series, negative = inhibition, hits mostly inhibitors; 3.5% of 310,000 active; AID 1490;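 further: the enzyme is Sfp with the accession as filed and its product quenches rhodamine fluorescence; potency means the concentration at half of the fitted maximal effect; 0% = enzyme reaction without inhibitor and -100% = no enzyme wells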
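Fluorescence-quenching assay: 15 nM Sfp-PPTase preincubated 15 min at room temperature with compound, then 5 uM rhodamine-CoA and 12.5 uM BHQ-2-labelled YbbR peptide added. Fluorescence (ex 525/em 598 nm) read at start and after 30 min; difference gives rate.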
Tau fibril FP – inhibitors of human tau fibril formation; 0.39% of 280,000 active; Potency, µM (doses to about 57.7 µM), without a hit: at the highest dose activity, negative = inhibition, usual class: inhibitors; P10636; AID 1468; K18 P301L tau heparin fibrillization, Alexa594 FP, 6 h; further: potency means the concentration at half of the fitted maximal effect; nearly all actives have a fitted effect of over 55% in size
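Read-out: fluorescence polarization of Alexa 594-labeled tau (0.24 uM), 555 nm excitation, 632 nm emission. Mixtures held 15 uM unlabeled K18 P301L, compound and 20 uM heparin, pH 7 acetate buffer, incubated 6 hr at 37 C.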
Tau fluor counter – counter-screen for tau fibril formation inhibitors | AID 1463 | 0.93% of 280,000 active | tau K18 P301L (four-repeat tau fragment) Alexa594 fluorescence, heparin fibrillization | Potency, µM (titrated, usually from 57.7 µM), without a hit: at the top dose activity change, negative = decrease; further: potency means the concentration at half of the fitted maximal effect; nearly all actives have a fitted effect of over 55% in size
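Human K18 P301L tau (15 uM unlabeled plus 0.24 uM Alexa 594-labeled, final) in 100 mM sodium acetate pH 7 was mixed with compound and 20 uM heparin and incubated 6 hr at 37 C.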
An asterisk follows results filed as active; ? = inconclusive; . = no result shown; ! = not confirmed by another sample; [ ] = dose if it differs, or a comment. Unless noted, the call rests on the fitted dose curve; in most records, active means well fitted curve in the direction sought with a large enough effect; inconclusive means small, poorly fitted or top-dose-only effect, or another doubt; inactive means no such curve, though single readings can be large; an effect the other way counts as inactive or inconclusive. Unless noted, on the % scale 0 is the no-effect control and ±100 the full control effect.

SMILES	Coupling enz	Tau ThT inhib	Sfp PPTase inh	Tau fibril FP	Tau fluor counter
C=CCNC(=S)N/N=C/c1ccc(-c2cccc([N+](=O)[O-])c2)o1	5.7	2.6%	1.2%	4.4%	1.3%
c1ccc(-c2ccc(N3CC4(CCNCC4)C3)cc2)cc1	2.8	.	?	.	.
Cc1cccc(N2CCN(c3ncnc4onc(-c5ccc(F)cc5)c34)CC2C)c1 (stereo not drawn)	.	-7.5%	.	8.1%	-17.9%
Cc1nn(Cc2ccc(Cl)cc2)c(C)c1NC(=O)c1cc(-c2ccco2)on1	0.5	-5.6%	-7.8%	-0.2%	-4.7%
Oc1ccc(/C=N/Nc2cc(N3CCOCC3)nc(N3CCOCC3)n2)cc1O	-10.9	?	79.4µM*	-5.0%	?
CCCCCCCCCCOC(=O)Cn1c(COc2ccccc2OC)[n+](C)c2ccccc21	0.6	.	44.7µM*	.	.
Cc1nc2ccc(Br)cn2c1C(=O)N/N=C\c1ccc(C(C)C)cc1	0.0	.	11.5%	.	.
CCOc1ccc(N2CC(NC(=O)c3ccc(S(=O)(=O)N4CCOCC4)cc3)CC2=O)cc1 (stereo not drawn)	.	7.3%	.	-3.0%	2.8%
N#C/C(=N\Nc1ccc(Cl)cc1)C(=N)N1CCCCC1	.	8.3%	8.5%	1.5%	-2.7%
O=C(CSc1nnc2c(n1)[nH]c1ccccc12)Nc1ccc(N2CCOCC2)cc1	-4.3	?	7.94µM*	-5.2%	?
c1ccc(-c2ccc(N3CCCC4(CCNCC4)C3)cc2)cc1	3.5	.	28.2µM*	.	.
CC1CCCCN1S(=O)(=O)c1ccc(C(=O)Nc2ccccc2-c2nc3ccccc3[nH]2)cc1 (stereo not drawn)	-2.8	15.5%	17.2%	14.1µM*	?
O=C(CSc1nc(-c2cccs2)nc2cc(=O)[nH]n12)Nc1cccc(C(F)(F)F)c1	.	?	.	-3.3%	-25.0%
COc1ccc(N2CCN(CCC3Oc4cc([N+](=O)[O-])ccc4NC3=O)CC2)cc1 (stereo not drawn)	1.3	7.94µM*	8.7%	13.2%	?
COCCOC(=O)c1c(C)nc(SCC(=O)Nc2ccc(C)cc2)c(C#N)c1-c1ccco1	-3.4	-4.7%	23.5%	-7.2%	-24.1%
Cn1c(SCc2nc3ccccc3s2)nnc1-c1cccs1	0.5	-14.4%	56.2µM*	2.5%	-0.6%
Cc1cc(SCC(=O)N/N=C/c2ccc(O)c(O)c2)nc2ccccc12	-0.1	.	-16.6%	.	.
CC1Cc2cc(S(=O)(=O)NCc3ccccc3Cl)ccc2N1C(=O)C1CCC1 (stereo not drawn)	.	-5.5%	.	2.9%	-10.1%
N#C/C(=C/c1ccc2c(c1)OCO2)C(=O)NCCc1c[nH]c2ccccc12	-2.9	12.6µM*	6.1%	4.7%	20µM*[quencher]
Nc1c(C=C2C=CC(=O)C=C2)c(=O)nc2snc(SCc3ccccc3)n12	19.5	7.94µM*	-18.1%	?	?
Oc1cccc(/C=N/N(Cc2ccccc2)c2ccccc2)c1	-4.2	?	19.1%	?	12.6µM*[quencher]
C=CCc1ccccc1OCCSc1nc(-c2ccccc2F)nc2cc(=O)[nH]n12	.	-17.7%	.	-3.1%	-16.7%
Cc1nc(-c2cccc(S(=O)(=O)N3CCOCC3)c2)cs1	2.4	?	39.8µM*	-19.8%	-18.1%
COC(=O)N1CCC[C@@]2(CCN(C(=O)Nc3ccccc3)C2)C1	-2.8	.	3.0%	.	.
Oc1ccc(Cl)cc1N=Cc1sc2ccccc2c1Cl	-1.0	-17.8%	-20.6%	-6.4%	-12.2%
SMILES	Coupling enz	Tau ThT inhib	Sfp PPTase inh	Tau fibril FP	Tau fluor counter
FC(F)(F)Oc1ccc(NC(=S)NCCCN2CCOCC2)cc1	0.2	-2.4%	56.2µM*	-1.0%	-6.8%
COc1cc(/C=C2\CC/C(=C\c3ccc(OCCO)c(OC)c3)C2=O)ccc1OCCO	-1.2	14.1µM*	-16.3%	?	-26.5%
CCN(CC)c1ccc(NC(=O)Nc2cccc(C(C)=O)c2)cc1	-6.0	?	-25.8%	13.3%	17.8µM*[quencher]
CC(NC(=O)/C=C/c1ccco1)c1nc2ccccc2n1Cc1cccc(Cl)c1 (stereo not drawn)	0.1	-11.0%	28.2µM*	-9.2%	-4.8%
CCOc1ccccc1NC(=O)c1cc2cc(C)ccc2n1C	.	?	.	-14.7%	-23.9%
Clc1ccc(CSc2nnc(-c3cccnc3)n2Cc2ccco2)c(Cl)c1	1.2	?	35.5µM*	1.7%	1.6%
Cc1[nH][nH]c(=O)c1C(c1ccc(-c2ccc(Cl)c(C(=O)O)c2)o1)c1c(C)[nH][nH]c1=O	-48.4*	10µM*	-71.5%	?	-15.6%
O=c1c2c3c(sc2nc(NCCO)n1Cc1ccco1)CCCCC3	-2.2	?	9.3%	15.8%	?
CN1CCN(/C=N/c2sc3c(c2C#N)CCCCC3)CC1	-0.6	-15.5%	-1.5%	7.2%	-18.1%
CC1CN(C(=O)Nc2ccc(C(=O)NCCc3ccc(Cl)cc3)cc2)c2ccccc2S1 (stereo not drawn)	.	-0.6%	.	-8.6%	-7.3%
Cn1c(=O)c2c(-c3ccccc3Cl)n(-c3cc(Cl)ccc3O)cc2n(C)c1=O	.	-8.7%	.	-2.9%	?
Cc1cccc(CC(=O)NCCc2csc(-c3ccc(C(F)(F)F)cc3)n2)c1	.	-20.6%	.	0.7%	-23.0%
CC(C)CCNC(=O)c1ccc2nc(Cc3ccccc3)oc2c1	.	-4.3%	.	5.3%	-12.9%
Nc1c(Cl)ncnc1N/N=C/c1ccncc1	-2.0	-12.8%	79.4µM*	8.1%	-7.5%
FC(F)Oc1ccc(-c2csc(NNC3=NCCCCC3)n2)cc1	-4.3	28.2µM*	22.4µM*	?	-29.1%
CO/N=C(/C(=O)NC1C(=O)N2C(C(=O)O)=C(CSc3nc(=O)c(O)nn3C)CSC12)c1csc(N)n1 (stereo not drawn)	-0.4	?	50.1µM*!	?	-11.4%
CNc1nc(-c2ccc3c(c2)CCN3C(=O)c2ccccc2F)c(C)s1	-2.6	?	22.4µM*	?	-19.5%
C/C(CC(=O)NCc1ccc(F)cc1)=N\NC(N)=S	1.1	-4.9%	56.2µM*	-0.8%	0.7%
O=C(CSc1nc2c([nH]c3ccccc32)c(=O)n1-c1ccccc1)N1CCc2ccccc21	.	3.6%	.	-7.3%	1.4%
CCOC(=O)c1c(NC(=O)c2cc3nc(-c4ccc(OC)cc4)cc(C(F)(F)F)n3n2)sc(C)c1C	.	2.9%	.	2.5%	5.2%
CCC(=O)NC(=S)Nc1ccc(NC(=S)NC(=O)c2ccc(C)cc2)cc1	1.9	-12.0%	-4.0%	-9.5%	2.6%
Cc1ccc(C(=O)O/N=C\c2ccc(N3CCCCC3)c([N+](=O)[O-])c2)cc1	0.7	4.47µM*	6.4%	11.0%	-16.7%
CCOc1ccc(C(=S)N2CCCC2)cc1	-1.1	-9.7%	2.7%	5.9%	-5.3%
